Compound activity deposited in PubChem by several laboratories.
sEH inh: soluble epoxide hydrolase (human) inhibition. recombinant human sEH enzymatic activity assay. inhibition, % at 2 µM. hit rate 0.34% among 91,000. P34913; in the data active = inhibition above about 80%
PostGolgi yeast: growth inhibition of a yeast mutant, post-Golgi transport screen; post-Golgi transport phenotypic cell assay; inhibition, % at 10 µM; hit rate 0.9% among 98,000; AID 739;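 also: yeast cells grown in 1536-well plates; yeast grown about 18 h at 30C before absorbance read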
sEH activator: increases human soluble epoxide hydrolase activity; P34913; AID 717; purified human sEH enzymatic activity, activator screen; activation, % at 2 µM; hit rate 0.04% among 91,000; in the data active = activation above about 37%
Cav32 inh: blocks human Cav3.2 T-type calcium channel; Cav3.2-expressing cells, Fluo-4 calcium fluorescence FDSS; stronger effect = lower value; B-score at 10 µM; hit rate 4% among 100,000;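 active = single-dose well whose peak fluorescence ratio is a statistical outlier from its plate by either plate-standardised score or position-corrected B-score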
Target sequence (O95180 whole entry, looked up): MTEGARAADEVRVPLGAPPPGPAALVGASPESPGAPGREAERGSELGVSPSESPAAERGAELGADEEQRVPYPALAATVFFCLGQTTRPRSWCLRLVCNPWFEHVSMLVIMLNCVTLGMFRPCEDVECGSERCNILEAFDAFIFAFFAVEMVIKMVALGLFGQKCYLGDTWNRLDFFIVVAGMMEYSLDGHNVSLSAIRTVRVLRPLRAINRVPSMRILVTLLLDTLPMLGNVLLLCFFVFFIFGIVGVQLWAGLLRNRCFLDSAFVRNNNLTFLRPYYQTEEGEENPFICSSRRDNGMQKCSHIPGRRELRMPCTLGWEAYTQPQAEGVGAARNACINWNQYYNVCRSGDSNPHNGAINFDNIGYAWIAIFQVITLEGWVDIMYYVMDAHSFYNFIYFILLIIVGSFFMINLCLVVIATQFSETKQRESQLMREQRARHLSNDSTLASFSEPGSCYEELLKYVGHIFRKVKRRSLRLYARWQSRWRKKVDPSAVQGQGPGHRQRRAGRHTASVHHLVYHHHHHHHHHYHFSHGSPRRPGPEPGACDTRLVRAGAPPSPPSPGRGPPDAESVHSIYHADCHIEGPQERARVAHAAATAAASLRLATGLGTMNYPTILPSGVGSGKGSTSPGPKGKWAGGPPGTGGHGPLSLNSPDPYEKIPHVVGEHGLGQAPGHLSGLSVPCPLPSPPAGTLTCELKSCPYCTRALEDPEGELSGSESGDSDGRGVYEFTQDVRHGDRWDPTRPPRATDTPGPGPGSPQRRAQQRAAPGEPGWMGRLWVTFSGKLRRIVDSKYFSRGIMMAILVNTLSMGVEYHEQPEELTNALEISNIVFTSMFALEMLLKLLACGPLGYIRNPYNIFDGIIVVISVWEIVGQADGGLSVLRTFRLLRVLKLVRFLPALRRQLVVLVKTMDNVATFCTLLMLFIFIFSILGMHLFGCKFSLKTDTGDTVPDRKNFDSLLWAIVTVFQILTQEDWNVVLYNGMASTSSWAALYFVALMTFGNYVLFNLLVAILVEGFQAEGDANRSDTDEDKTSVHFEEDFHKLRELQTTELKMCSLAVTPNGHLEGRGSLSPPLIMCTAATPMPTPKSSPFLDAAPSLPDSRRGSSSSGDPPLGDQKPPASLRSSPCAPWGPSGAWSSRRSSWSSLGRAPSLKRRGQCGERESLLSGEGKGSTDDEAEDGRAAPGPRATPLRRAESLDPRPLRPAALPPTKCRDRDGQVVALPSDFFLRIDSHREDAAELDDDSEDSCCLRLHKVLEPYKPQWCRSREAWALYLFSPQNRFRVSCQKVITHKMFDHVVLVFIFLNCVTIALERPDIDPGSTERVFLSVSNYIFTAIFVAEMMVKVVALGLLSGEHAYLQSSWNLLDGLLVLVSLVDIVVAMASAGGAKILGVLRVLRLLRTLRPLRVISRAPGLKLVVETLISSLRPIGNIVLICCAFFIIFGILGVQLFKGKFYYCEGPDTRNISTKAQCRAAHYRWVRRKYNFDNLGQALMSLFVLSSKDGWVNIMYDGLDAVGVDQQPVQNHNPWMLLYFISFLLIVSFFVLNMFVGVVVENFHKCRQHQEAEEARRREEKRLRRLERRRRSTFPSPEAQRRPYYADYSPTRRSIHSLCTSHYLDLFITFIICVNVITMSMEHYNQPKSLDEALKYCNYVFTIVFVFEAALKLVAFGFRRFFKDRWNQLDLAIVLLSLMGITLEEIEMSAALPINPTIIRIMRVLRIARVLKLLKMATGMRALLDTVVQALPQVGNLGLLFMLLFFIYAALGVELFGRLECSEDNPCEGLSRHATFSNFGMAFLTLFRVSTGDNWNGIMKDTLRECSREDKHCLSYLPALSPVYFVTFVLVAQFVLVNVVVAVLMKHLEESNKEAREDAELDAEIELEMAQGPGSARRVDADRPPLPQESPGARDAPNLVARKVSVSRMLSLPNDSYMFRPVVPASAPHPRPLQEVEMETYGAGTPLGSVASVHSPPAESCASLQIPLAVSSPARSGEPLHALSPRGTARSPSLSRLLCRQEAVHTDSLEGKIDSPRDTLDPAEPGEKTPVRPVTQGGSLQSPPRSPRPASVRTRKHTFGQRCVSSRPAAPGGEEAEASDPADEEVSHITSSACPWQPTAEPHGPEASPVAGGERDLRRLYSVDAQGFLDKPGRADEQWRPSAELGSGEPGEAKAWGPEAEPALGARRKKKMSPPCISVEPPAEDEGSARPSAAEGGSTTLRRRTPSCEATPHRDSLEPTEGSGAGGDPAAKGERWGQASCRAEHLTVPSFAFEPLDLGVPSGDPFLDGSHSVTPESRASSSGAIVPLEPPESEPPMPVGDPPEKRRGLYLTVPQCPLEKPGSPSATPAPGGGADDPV
PostGolgi ctrl: inhibits growth of the yeast control strain; efflux-deficient yeast background strain, growth absorbance A615, 16 h; inhibition, % at 10 µM; hit rate 5% among 98,000; AID 738
Numbers without * were called inactive; . = not tested or not shown. This is a sample that favours compounds with a hit; in the whole collection about 7.8% have one here. Rule as the data show it, unless noted: active = inhibition above about 30%; inactive = the rest.

SMILES	sEH inh	PostGolgi yeast	sEH activator	Cav32 inh	PostGolgi ctrl
O=C(Nc1ccc(Cl)cc1)NC1CCCCC1	.	3	.	0.43	-6
COC(=O)c1cc(OC)c(OC)cc1NC(=O)CSc1nnnn1Cc1ccccc1	-4	-6	5	-1.8	38*
COCCn1c(SCC(=O)Nc2ncc(C)s2)nc2sc3c(c2c1=O)CCC3	-9	4	9	-2.5	9
C=CCOc1c(Br)cc(CNc2nccs2)cc1OC	15	.	-16	-7.9*	.
Cc1ccc(NC(=O)CC2SC3=NCCCN3C2=O)c(C)c1 (centres undefined)	-2	-3	3	.	8
O=C(CN(C(=O)CNC(=O)c1ccco1)c1ccc(Cl)c(Cl)c1)NC1CCCCC1	16	-3	-15	-4.3*	6
O=C(Nc1cccc(C(F)(F)F)c1)NC1CCCCC1	94*	2	-94	-1.6	0
CCOc1cc(C(=O)NCc2nnc(SCC(=O)OC)n2C)cc(OCC)c1OCC	.	-4	.	.	3
COc1cc(NC(=O)c2cnn3c(C)cc(C)nc23)c(OC)cc1Cl	7	0	-6	0.83	41*
CCOC(=O)c1cc(C(C)(C)C)oc1CNC(=O)c1c(C)oc2c1CCCC2	-1	.	4	-4.6*	.
COc1ccc(CC(NC(C)=O)C(=O)N2CCN(C(=O)Nc3ccc(Cl)cc3)CC2)cc1OC (centres undefined)	47	1	-48	0.39	8
COc1ccc(OC)c(S(=O)(=O)N2CCC(C(=O)Nc3cccc(C(F)(F)F)c3)CC2)c1	40	1	-40	-9.3*	4
O=C(Nc1nc(-c2cccs2)c(-c2ccccc2)s1)c1ccco1	.	36*	.	0.34	32*
Clc1ccc2nc(C3CCN(Cc4nnnn4C4CCCCC4)CC3)[nH]c2c1	18	.	-18	-2.6	.
Cc1c(NC(=O)N(C)C)c(=O)n(-c2ccccc2)n1C	-1	.	4	0.76	.
O=S(=O)(N1CCCCC1)N1CCN(c2ccc(F)cc2)CC1	-11	3	10	-0.47	5
CCN(CC)c1ccc(/C=C(/C#N)c2nc3ccccc3[nH]2)c(OC(C)C)c1	-2	2	0	-3.5*	11
FC(F)Sc1ccc(NC(=S)NCC2CCCCC2)cc1	37	36*	-37	-5.7*	38*
O=C(Nc1nc2ccccc2n1CCOc1ccc(Cl)cc1)c1ccco1	-12	7	11	-1.4	49*
O=C(c1ccc2c(c1)N(Cc1ccccc1)CCS2)N1CCCCC1	12	2	-10	-8.3*	43*
Cc1ccc(-c2nnn(C(C)C(=O)N3c4ccccc4CCc4ccccc43)n2)cc1 (centres undefined)	-4	.	4	-5.3*	.
Cc1nn(CC(=O)Nc2sc3c(c2C#N)CCC(C(C)(C)C)C3)c(C)c1[N+](=O)[O-] (centres undefined)	3	4	-4	-2.7	35*
CCOC(=O)N1CCN(C(=O)CSCC(=O)Nc2nc(-c3ccc(OC)cc3)cs2)CC1	-1	-12	-2	-2.4	30*
COC(=O)C1N[C@@H]([C@@H](NC(=O)COc2ccccc2)C(=O)NCc2ccc(OC)cc2)SC1(C)C (some centres undefined)	.	.	.	0.71	.
Cc1cc(Cl)c(S(=O)(=O)N2CCN(c3ccccc3)CC2)cc1OCC(N)=O	-4	.	4	-0.53	.
SMILES	sEH inh	PostGolgi yeast	sEH activator	Cav32 inh	PostGolgi ctrl
Cc1ccc(/C=N/n2cnnc2)s1	-13	8	16	0.3	3
COc1ccc(-c2nc(N)n[nH]2)cc1	9	-2	-7	-0.14	-2
COC(=O)c1[nH]c2cc(OC)ccc2c1NC(=O)CN1CCN(c2cccc(C)c2)C(C)C1 (centres undefined)	.	0	.	-2.8	37*
COc1ccc(S(=O)(=O)N2Cc3ccccc3CC2C(=O)Nc2nccs2)cc1OC (centres undefined)	6	2	-6	-0.62	5
CCN(c1ccccc1)S(=O)(=O)c1ccc(NCC2COc3ccccc3O2)nc1 (centres undefined)	.	15	.	-4.8*	56*
CCCC(=O)N1c2ccccc2C(N(C(C)=O)c2ccccc2)CC1C (centres undefined)	-8	4	10	.	11
CC(C)NC(=O)CC(c1ccccc1)c1cc(Br)ccc1O (centres undefined)	4	9	-7	-3.3	14
COc1ccccc1C(CCN(Cc1cccs1)C(C)=O)c1ccco1 (centres undefined)	2	0	0	-5*	38*
CCS(=O)(=O)n1nc(-c2ccccc2)nc1SC	-13	-3	13	0.1	2
